The values below come from PubChem BioAssay (EPA / NIEHS).

A short description of assay [1]: TOX21_p53_BLA_p4_viability: Viability Assessment in the Tox21 HCT-116 p53 Agonism Beta-lactamase Assay, Phase 4 (AID 2283597).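 Note: hits lower the luminescence signal meaning cytotoxicity.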 The gist of the method: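 Cells plated, 5 h pre-incubation; DMSO compounds pinned (217-fold dilution); 16 h, 37C/5% CO2; CCF4-AM 2 h RT; CellTiter-Glo 30 min RT; luminescence read.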
Assay [2] addresses Cellular tumor antigen p53 (Homo sapiens) (UniProt P04637). Description: TOX21_p53_BLA_p5_ratio: Tox21 HCT-116 p53 Agonism Beta-lactamase Assay, Ratio, Phase 5 (AID 2283599). The gist of the method: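 Beta-lactamase reporter ratio (blue 460 nm over green 530 nm, 405 nm excitation) after 2 h CCF4-AM loading, in HCT-116 cells exposed 16 h at 37 C to compounds pinned at 217-fold dilution. Increases relative to DMSO baseline scored.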

Assay [3] in a line: TOX21_p53_BLA_p5_viability: Viability Assessment in the Tox21 HCT-116 p53 Agonism Beta-lactamase Assay, Phase 5 (AID 2283600). In a few lines: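 4000 cells/well; 5 h pre-incubation; DMSO compounds pin-transferred, 217-fold dilution; 16 h, 37C/5% CO2; CCF4-AM 2 h RT; CellTiter-Glo 30 min RT; luminescence.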
Assay [4] is described as follows: Tanguay_ZF_120hpf_MORT_legacy: (Legacy) Oregon State University Tanguay Lab 120 Hour Post-fertilization zebrafish Assay for Mortality (AID 2283633).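 For AC50: fitted as increase in binary mortality versus DMSO negative control.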 In a few lines: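 5D WT zebrafish, chorion removed 4 hpf; 1 embryo/well from 6 hpf; static exposure to 120 hpf, 28C, dark, sealed. Final DMSO 0.64%. Readout: binary mortality, brightfield, 24 + 120 hpf; DMSO as negative control.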

Assay [5] is described as follows: Tanguay_ZF_120hpf_YSE_legacy: (Legacy) Oregon State University Tanguay Lab 120 Hour Post-fertilization zebrafish Assay for Yolk Sac Edema (AID 2283634).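 For AC50: actives raise the incidence of yolk sac edema above the DMSO baseline.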 In a few lines:
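Dechorionate (pronase, 4 hpf) → place one 6 hpf embryo per well → static compound exposure, sealed and foil-covered, 28C, to 120 hpf → record yolk sac edema as present or absent. Final DMSO 0.64%.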

Assay [6] is described as follows: Tanguay_ZF_120hpf_AXIS_legacy: (Legacy) Oregon State University Tanguay Lab 120 Hour Post-fertilization zebrafish Assay for Body Axis Malformation (AID 2283635). The gist of the method: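 Chorion is removed with pronase at 4 hpf, then single 6 hpf embryos are dosed (final DMSO 0.64%) and held statically at 28C in sealed, foil-covered plates. At 120 hpf body axis malformation is recorded as present or absent.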

A short description of assay [7]: Tanguay_ZF_120hpf_EYE_legacy: (Legacy) Oregon State University Tanguay Lab 120 Hour Post-fertilization zebrafish Assay for Eye Malformation (AID 2283636). The gist of the method:
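Read-out is binary presence or absence of eye malformation, scored by brightfield microscopy at 120 hpf. Single larvae were exposed from 6 hpf in embryo medium containing 0.64% DMSO, with DMSO as baseline.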

Assay [8] is described as follows: Tanguay_ZF_120hpf_SNOU_legacy: (Legacy) Oregon State University Tanguay Lab 120 Hour Post-fertilization zebrafish Assay for Snout Malformation (AID 2283637). The gist of the method: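 Snout malformation read as a yes/no call on brightfield images of 120 hpf larvae (Tropical 5D strain). Static exposure began at 6 hpf on dechorionated embryos in 0.64% DMSO, with gain of signal analysed versus DMSO controls.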

Assay [9] can be described thus: Tanguay_ZF_120hpf_OTIC_legacy: (Legacy) Oregon State University Tanguay Lab 120 Hour Post-fertilization zebrafish Assay for Otic Vesicle Malformation (AID 2283639). The gist of the method: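 Tropical 5D wild-type zebrafish embryos statically exposed in 0.64% DMSO at 28C until 120 hpf; 5uM trimethyltin chloride as positive control. Otic vesicle malformation scored present/absent by brightfield; dead embryos not scored; gain fitted versus DMSO.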

Assay [10] in a line: Tanguay_ZF_120hpf_PE_legacy: (Legacy) Oregon State University Tanguay Lab 120 Hour Post-fertilization zebrafish Assay for Pericardial Edema (AID 2283640).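 For AC50: potency for increased incidence of pericardial edema versus DMSO baseline.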 In a few lines: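 Embryos from wild-type 5D adults were staged, then dosed in 0.64% DMSO. They were kept sealed in the dark at 28C until 120 hpf. Pericardial edema was then recorded as present or absent.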
Assay [11] is described as follows: Tanguay_ZF_120hpf_SOMI_legacy: (Legacy) Oregon State University Tanguay Lab 120 Hour Post-fertilization zebrafish Assay for Somite Malformation (AID 2283647). In a few lines:
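Read-out: presence or absence of somite malformation in 120 hpf larvae, gain-of-signal relative to DMSO baseline. Embryos lacked chorion (pronase, 4 hpf) and were exposed statically from 6 hpf at 28C; dead larvae not scored.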

The nature of assay [12]: Tanguay_ZF_120hpf_PFIN_legacy: (Legacy) Oregon State University Tanguay Lab 120 Hour Post-fertilization zebrafish Assay for Pectoral Fin Malformation (AID 2283648).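 Note: each larva judged yes or no for fin defect by brightfield with dead larvae skipped.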 The gist of the method: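 5D WT zebrafish; pronase dechorionation 4 hpf; 1 embryo/well at 6 hpf; static exposure to 120 hpf, 28C, sealed, foil-covered; final DMSO 0.64% v/v; 5 uM trimethyltin chloride positive control; fin defect scored yes/no.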

Assay [13] in a line: Tanguay_ZF_120hpf_CFIN_legacy: (Legacy) Oregon State University Tanguay Lab 120 Hour Post-fertilization zebrafish Assay for Caudal Fin Malformation (AID 2283649). In a few lines: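 Binary presence or absence of caudal fin malformation at 120 hpf, read by brightfield microscopy, with DMSO as baseline. Larvae came from 5D wild-type embryos exposed statically from 6 hpf at 28C after pronase dechorionation.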

The nature of assay [14]: Tanguay_ZF_120hpf_CIRC_legacy: (Legacy) Oregon State University Tanguay Lab 120 Hour Post-fertilization zebrafish Assay for Circulatory Malformation (AID 2283651). In a few lines:
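Dechorionated wild-type 5D zebrafish embryos, one per well, statically exposed from 6 to 120 hpf at 28C with 0.64% DMSO; circulatory malformation scored present/absent by brightfield microscopy at 120 hpf, dead embryos excluded.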

For assay [15], the target named is Cellular tumor antigen p53 (Homo sapiens) (UniProt P04637). Description: TOX21_p53_BLA_p4_ratio: Tox21 HCT-116 p53 Agonism Beta-lactamase Assay, Ratio, Phase 4 (AID 2283601). In a few lines:
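Signal is the blue/green (460nm/530nm) ratio of cleaved versus uncleaved CCF4-AM substrate, read after 2 h substrate loading. Cells were HCT116 carrying the p53-responsive beta-lactamase reporter, dosed 16 h at 37C, 5% CO2; CellTiter-Glo measured in parallel.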

The nature of assay [16]: Tanguay_ZF_120hpf_PIG_legacy: (Legacy) Oregon State University Tanguay Lab 120 Hour Post-fertilization zebrafish Assay for Pigmentation Malformation (AID 2283650). In a few lines: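 Pronase dechorionation at 4 hpf; embryos plated at 6 hpf, one per well; static exposure, sealed and foil-covered, 28C, to 120 hpf; pigmentation read by brightfield, binary; DMSO 0.64% baseline, 5uM trimethyltin chloride positive control.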

Assay [17] in a line: Tanguay_ZF_120hpf_JAW_legacy: (Legacy) Oregon State University Tanguay Lab 120 Hour Post-fertilization zebrafish Assay for Jaw Malformation (AID 2283638). In a few lines: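 Steps: dechorionate 4 hpf embryos (pronase); plate 1/well at 6 hpf; add test chemical, 0.64% DMSO final; seal, cover, hold at 28C statically to 120 hpf; score jaw defect presence/absence microscopically. Dead embryos not scored.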

Read-out in assay [18]: kallikrein-3 (KLK3), KLK3 (gene 354)
As to the kind of experiment: LTEA_HepaRG_KLK3: Life Technologies and Expression Analysis (LTEA) Assay for kallikrein-3 (KLK3) using HepaRG (AID 2283652; active = hit-call score of the fitted dose curve at least 0.9, where 1 is the maximum; inactive = score below 0.9). The following applies: mRNA level, 48 h; actives raise or lower the signal. The gist of the method: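 Differentiated human HepaRG cells in serum-free induction medium exposed 48 h in duplicate, eight-point half-log series from 100 uM in 0.5% DMSO. KLK3 mRNA by qRT-PCR, normalised to ACTB, GAPDH, POLR2A; bidirectional fit versus DMSO.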

Read-out in assay [19]: solute carrier (SLC22A6), SLC22A6 (gene 9356)
Description: LTEA_HepaRG_SLC22A6: Life Technologies and Expression Analysis (LTEA) Assay for solute carrier (SLC22A6) using HepaRG (AID 2283653; active = hit-call score of the fitted dose curve at least 0.9, where 1 is the maximum; inactive = score below 0.9). The following applies: mRNA level, 48 h; actives raise or lower the signal. In a few lines:
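Read-out is SLC22A6 transcript level by qRT-PCR, normalised to three housekeeping genes and fitted for gain or loss relative to 0.5% DMSO vehicle. Human HepaRG cells received chemicals at up to 100 uM for 48 h.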

Assay [20] is described as follows: Tanguay_ZF_120hpf_BRAI_legacy: (Legacy) Oregon State University Tanguay Lab 120 Hour Post-fertilization zebrafish Assay for Brain Malformation (AID 2283641). The gist of the method:
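Wild-type 5D larvae, static waterborne exposure to 120 hpf, 28C, 0.64% v/v DMSO. Brightfield scoring of brain defects, binary; dead embryos excluded. Positive ctrl 5uM trimethyltin chloride.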

“And” between values parts separate entries of the source, which are not always exact repeats. Equal values may be shown once. Inconclusive results are not listed. A structure can be active in one record and inactive in another. The source made the active and inactive calls. Rule for the calls, unless noted: active = hit-call score of the fitted dose curve at least 0.9, where 1 is the maximum; inconclusive = response in the unintended direction; inactive = score below 0.9.

Chain of Cellular tumor antigen p53 (Homo sapiens) (P04637 whole entry, looked up): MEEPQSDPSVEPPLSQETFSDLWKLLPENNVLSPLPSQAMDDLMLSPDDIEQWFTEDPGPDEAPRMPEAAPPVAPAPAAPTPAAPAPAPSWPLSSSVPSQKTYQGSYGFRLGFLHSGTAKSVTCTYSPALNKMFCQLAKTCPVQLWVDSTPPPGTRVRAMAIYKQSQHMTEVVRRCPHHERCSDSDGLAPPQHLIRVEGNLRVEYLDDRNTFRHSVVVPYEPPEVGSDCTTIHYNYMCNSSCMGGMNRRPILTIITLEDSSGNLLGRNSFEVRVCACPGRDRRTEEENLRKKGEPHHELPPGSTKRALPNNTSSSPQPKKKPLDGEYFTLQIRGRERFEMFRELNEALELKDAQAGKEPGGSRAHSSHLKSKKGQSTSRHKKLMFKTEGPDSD

`Cc1cc(SC2=C(O)C[C@@](CCc3ccc(N)cc3)(C(C)C)OC2=O)c(C(C)(C)C)cc1CO`: the outcome in assay [1], in assay [2], in assay [3], in assay [4], in assay [5] and in assay [6] was inactive. Further, the compound was classed as inactive in assay [7], in assay [8], in [9], in assay [10], in assay [11] and in assay [12]. The result in [13] and in assay [14] was inactive.
`COc1ccc(OC(F)(F)F)cc1CN[C@H]1CCCN[C@H]1c1ccccc1`: the results for the AC50 in assay [1], in assay [15] and in assay [4] were 62.1 µM (active), 82.3 µM (active) and 25 µM (active), respectively. For the same compound, the result in assay [2], in assay [3], in assay [5], in assay [6], in assay [7] and in assay [8] was inactive. The compound was classed as inactive in assay [9], in assay [10], in [12], in assay [13], in [16] and in assay [14].
Turning to `CN(C)C(=O)NC1(c2ccccc2)CCN(CC[C@@]2(c3ccc(F)c(F)c3)CN(C(=O)c3ccccc3)CCO2)CC1`, the AC50 in [1] is 65 µM (active). Moreover, the result in assay [2], in [3], in assay [15], in [4], in assay [5] and in assay [6] was inactive. For the same compound, the outcome in [7], in [8], in assay [17], in assay [9], in assay [10] and in [11] was inactive. In addition, the result in assay [12], in [13], in assay [16] and in assay [14] was inactive.
For the compound `CCc1nc(N)nc(N)c1-c1ccc(Cl)cc1`, the AC50 is 18.3 µM (active) and 15.9 µM (active) and 10.4 µM (active) in [1]; 15.3 µM (active) in assay [3]; 47.9 µM (active) in assay [15]. Besides, the result in assay [2], in [3], in assay [15], in [4], in assay [5] and in [6] was inactive. Further, the outcome in assay [17], in assay [9], in assay [10], in assay [11], in [12] and in [13] was inactive. The compound was classed as inactive in [16] and in assay [14].
On to `Cc1cc(Cc2ccc(N)c(C)c2)ccc1N`, for which the result in assay [1], in assay [2], in assay [3], in [4], in assay [5] and in assay [6] was inactive. In addition, the outcome in assay [7], in assay [8], in assay [17], in assay [9], in assay [10] and in assay [11] was inactive. Further, the compound was classed as inactive in assay [12], in [13], in assay [16] and in assay [14].
With `CCC(C)N(C)C(=O)c1cc2ccccc2c(-c2ccccc2Cl)n1` (stereo not given), the compound was called inactive in assay [1], in [2], in assay [3], in [15], in assay [4] and in [6]. For the same compound, the compound was classed as inactive in [7], in [8], in assay [17], in assay [9], in assay [11] and in assay [12]. Moreover, the compound was classed as inactive in assay [13], in assay [16], in assay [14], in assay [18] and in assay [19]. For the same compound, the concentration at half-maximal activity (AC50) in assay [5] was 20.4 µM (active); in [10], 6.53 µM (active).
`CCCCC(CC)CO` (stereo not given): the result in assay [2], in assay [3], in assay [15], in assay [4], in assay [5] and in [6] was inactive. In addition, the outcome in [7], in assay [8], in assay [17], in assay [9], in assay [10] and in assay [12] was inactive. In addition, the outcome in [13], in [14], in [18] and in assay [19] was inactive.
Take `CCOCCOCCO`: the outcome in assay [2], in assay [15], in assay [4], in [5], in assay [6] and in assay [7] was inactive. In addition, the compound was called inactive in assay [8], in assay [17], in assay [9], in [10], in [20] and in assay [11]. Moreover, the compound was classed as inactive in [12], in [13], in assay [16] and in [14].

By AC50 is commonly meant the midpoint of the concentration-response curve, whichever way the signal moves.
